Consider eight compounds from PubChem BioAssay (NCI).

Compounds without any hit were thinned out: in the full panel of roughly 83,000, 20% have a hit.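 The test compound was applied at a single concentration to cells in 96-well plates for 48 hours, and percent growth was recorded.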 Unmarked numbers belong to inactive results. The source made the active and inactive calls. The calls were made as follows: active = growth percent below 10; inactive = the rest.

Common to all, as to test: NCI-60 one-dose screen, 48 h (100 = growth as untreated, 0 = no growth, -100 = all killed)
One test has as its system HCT-15 colon. Conditions: 10 µM unless noted.
A further test relates to HT29 colon. The following applies: 10 µM unless noted.
Another test deals with SNB-75 CNS. Conditions: 10 µM unless noted.
Another test relates to SNB-19 CNS. Conditions: 10 µM unless noted.
The subject of a further test is U251 CNS. Conditions: 10 µM unless noted.
The next test relates to PC-3 prostate. The following applies: 10 µM unless noted.
The next test relates to SK-MEL-5 melanoma. The following applies: 10 µM unless noted.
A further test deals with UACC-62 melanoma. Conditions: 10 µM unless noted.
The test system of another test is LOX IMVI melanoma. Conditions: 10 µM.
In another test the test system is SK-MEL-28 melanoma. The following applies: 10 µM unless noted.
The next test has as its system SK-MEL-2 melanoma. The following applies: 10 µM unless noted.
A further test concerns EKVX NSCLC. The following applies: 10 µM unless noted.
In a further test the test system is SN12C renal. Conditions: 10 µM unless noted.
Another test has as its system UO-31 renal. The following applies: 10 µM unless noted.
The test system of a further test is TK-10 renal. The following applies: 10 µM unless noted.
The subject of the next test is ACHN renal. The following applies: 10 µM unless noted.
Another test has as its system CAKI-1 renal. Conditions: 10 µM unless noted.
The subject of another test is A498 renal. The following applies: 10 µM unless noted.
The test system of another test is CCRF-CEM leukemia. The following applies: 10 µM unless noted.
Another test relates to MOLT-4 leukemia. The following applies: 10 µM unless noted.

Consider `CSc1nsc(N)n1`, for which the growth in the test with HCT-15 colon was 95.5%; with HT29 colon it was 95.1%; in the test with SNB-75 CNS, 87.4%; in the test with SNB-19 CNS, 96%; in the test with U251 CNS it was 94.9%; in the test on PC-3 prostate, 93.6%. The growth is 101% with SK-MEL-5 melanoma; 93.1% in the test with UACC-62 melanoma; 98.2% in the test with LOX IMVI melanoma; 106% in the test on SK-MEL-28 melanoma; 94.2% in the test on SK-MEL-2 melanoma; 97.4% in the test on EKVX NSCLC. The growth was 96% with SN12C renal; 82.3% with UO-31 renal; 101% in the test on TK-10 renal; 107% in the test on ACHN renal; 97.2% in the test with CAKI-1 renal; 87.5% in the test on A498 renal. Also, the growth in the test on CCRF-CEM leukemia was 108%; in the test on MOLT-4 leukemia it was 97.9%.

`O=C(OCc1ccccc1)n1nnc2ccccc21`: the growth in the test with HCT-15 colon was 104%; in the test with HT29 colon, 106%; in the test with SNB-75 CNS, 90.2%; with SNB-19 CNS it was 112%; with U251 CNS, 99.2%; with PC-3 prostate it was 104%. The growth with SK-MEL-5 melanoma is 105%; in the test with UACC-62 melanoma it was 94.4%; in the test with LOX IMVI melanoma it was 99.6%; in the test on SK-MEL-28 melanoma it was 101%; in the test with SK-MEL-2 melanoma, 108%; with EKVX NSCLC, 98.2%. In addition, the growth is 97% in the test on SN12C renal; 94.9% with UO-31 renal; 107% in the test with TK-10 renal; 108% with ACHN renal; 93.1% in the test on CAKI-1 renal; 124% with A498 renal. Also, the growth with CCRF-CEM leukemia was 111%; with MOLT-4 leukemia, 116%.

For the compound `O=C(OCC1CCCO1)c1ccc([N+](=O)[O-])cc1` (stereo not given), the growth with HCT-15 colon is 104%; with HT29 colon, 108%; in the test on SNB-75 CNS it was 85.8%; with SNB-19 CNS, 102%; with U251 CNS, 91.7%; with PC-3 prostate, 88.4%. For the same compound, the growth in the test on SK-MEL-5 melanoma was 104%; in the test on UACC-62 melanoma, 99.8%; with LOX IMVI melanoma, 104%; in the test with SK-MEL-28 melanoma, 108%; with SK-MEL-2 melanoma, 103%; with EKVX NSCLC it was 106%. Also, the growth in the test on SN12C renal was 95.3%; with UO-31 renal, 86.9%; in the test on TK-10 renal, 99.4%; with ACHN renal it was 104%; in the test on CAKI-1 renal, 106%; in the test with A498 renal, 82.2%. Further, the growth in the test on CCRF-CEM leukemia was 94.2%; with MOLT-4 leukemia it was 101%.

For `COc1ccc(-c2csc(NC(=O)Nc3nc(-c4ccc(OC)cc4)cs3)n2)cc1`, the growth in the test with HCT-15 colon is 86.5%; with HT29 colon it was 104%; in the test on SNB-75 CNS, 99.2%; in the test with SNB-19 CNS, 96.6%; in the test with U251 CNS, 79.5%; with PC-3 prostate, 67.4%. The growth in the test with SK-MEL-5 melanoma was 29.3%; in the test on UACC-62 melanoma it was 81.3%; with LOX IMVI melanoma, 83.6%; in the test with SK-MEL-28 melanoma it was 99%; with SK-MEL-2 melanoma it was 116%; in the test on EKVX NSCLC, 72.3%. For the same compound, the growth was 93.6% in the test on SN12C renal; 75.4% in the test on UO-31 renal; 99.8% with TK-10 renal; 90.1% in the test with ACHN renal; 81.5% in the test with CAKI-1 renal; 96.3% with A498 renal. Moreover, the growth in the test on CCRF-CEM leukemia is 76%; with MOLT-4 leukemia, 34.8%.

As to `ClCc1cccc2c(CCl)cccc12`, the growth was 73.8% with HCT-15 colon; 71.1% with HT29 colon; 88% in the test with SNB-75 CNS; 70.4% with SNB-19 CNS; 56.6% in the test on U251 CNS; 65.9% in the test with PC-3 prostate. The growth was 77.6% with SK-MEL-5 melanoma; 64% in the test on UACC-62 melanoma; -51.8% (active) in the test with LOX IMVI melanoma; 83.7% in the test with SK-MEL-28 melanoma; 84.3% in the test on SK-MEL-2 melanoma; 82.2% in the test on EKVX NSCLC. The growth is 64.5% in the test on SN12C renal; 60.4% in the test on UO-31 renal; 86.8% with TK-10 renal; 31.5% in the test on ACHN renal; 15.2% with CAKI-1 renal; 107% in the test on A498 renal. Also, the growth in the test with CCRF-CEM leukemia was 29.8%; in the test on MOLT-4 leukemia, 27.7%.

In the case of `Cc1ccc(S(N)(=O)=O)cc1Cl`, the growth in the test with HCT-15 colon is 104%; in the test with HT29 colon it was 104%; in the test on SNB-75 CNS it was 91.8%; in the test with SNB-19 CNS it was 107%; in the test on U251 CNS, 103%; in the test on PC-3 prostate, 99.3%. Also, the growth in the test on SK-MEL-5 melanoma was 103%; in the test with UACC-62 melanoma it was 105%; in the test on LOX IMVI melanoma it was 114%; in the test with SK-MEL-28 melanoma it was 108%; in the test on SK-MEL-2 melanoma, 103%; in the test with EKVX NSCLC, 125%. Moreover, the growth with SN12C renal was 106%; with UO-31 renal, 94.5%; in the test with TK-10 renal, 107%; in the test on ACHN renal, 107%; in the test with CAKI-1 renal, 101%; with A498 renal, 106%. In addition, the growth was 102% in the test on CCRF-CEM leukemia and 96.6% with MOLT-4 leukemia.

`c1ccc(Nc2ccccn2)nc1`: the growth with HCT-15 colon was 95.7%; with HT29 colon it was 100%; in the test on SNB-75 CNS, 82.3%; in the test on SNB-19 CNS it was 97.5%; with U251 CNS, 91.8%; in the test on PC-3 prostate, 95.9%. The growth in the test on SK-MEL-5 melanoma is 103%; in the test with UACC-62 melanoma, 94.1%; with LOX IMVI melanoma, 95.7%; in the test with SK-MEL-28 melanoma, 118%; in the test on SK-MEL-2 melanoma, 95%; with EKVX NSCLC, 91.8%. Also, the growth was 96.8% in the test with SN12C renal; 96.7% in the test on UO-31 renal; 99.4% in the test with TK-10 renal; 96% with ACHN renal; 95% in the test on CAKI-1 renal; 112% in the test on A498 renal. The growth in the test on CCRF-CEM leukemia is 90.9%; in the test on MOLT-4 leukemia, 91.7%.

For `C=CCNC(=S)N/C=C(/C(=O)c1ccccc1)c1ccccc1`, the growth in the test with HCT-15 colon is 108%; with HT29 colon, 120%; in the test with SNB-75 CNS it was 88.5%; with SNB-19 CNS, 106%; in the test on U251 CNS it was 96.7%; in the test with PC-3 prostate, 99.9%. Besides, the growth in the test with SK-MEL-5 melanoma was 102%; in the test with UACC-62 melanoma it was 98.8%; in the test with LOX IMVI melanoma it was 98.1%; with SK-MEL-28 melanoma it was 104%; with SK-MEL-2 melanoma, 120%; in the test on EKVX NSCLC, 106%. The growth with SN12C renal was 93.6%; in the test with UO-31 renal it was 95.3%; in the test on TK-10 renal it was 107%; with ACHN renal, 97.7%; with CAKI-1 renal, 101%; in the test with A498 renal it was 98%. Besides, the figures for the growth in the test with CCRF-CEM leukemia and with MOLT-4 leukemia were 101% and 99.2%, respectively.
